GPR151 ag: activators of human GPR151, primary screen, cell-based, PathHunter beta-arrestin, luminescence; G-protein coupled receptor 151 (Homo sapiens), Q8TDV0; PathHunter beta-arrestin GPR151 cells; activation, % at 11.2 µM; 1% of 650,000 active; in the data active = activation above about 4.9%;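 note: 0% = median of compound wells and 100% = cells with positive control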
TEAD-YAP inh: TEAD-YAP interaction inhibition, primary screen, TEAD-YAP interaction inhibitor project, luminescence, HEK-TIYL cells | 1.4% of 640,000 active | TEAD-Gal4/YAP UAS-luciferase luminescence | inhibition, % at 9.12 µM | AID 1259422, 2018; in the data active = inhibition above about 32%;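 note: 0% = median of test compound wells and 100% = reference inhibitor wells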
FBW7 act: FBW7 E3 ligase activators, primary screen, biochemical, AlphaScreen, human; 0.13% of 650,000 active; AlphaScreen FBW7–phospho-cyclin E peptide binding, activator screen; F-box/WD repeat-containing protein 7 (Homo sapiens), Q969H0; normalized activity (activation), % at 26.1 µM; AID 1259310, 2017; in the data active = normalized activity above about 1.9%;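 note: purified mutant Fbw7 with reduced substrate affinity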
Target sequence (Q969H0 whole entry, looked up): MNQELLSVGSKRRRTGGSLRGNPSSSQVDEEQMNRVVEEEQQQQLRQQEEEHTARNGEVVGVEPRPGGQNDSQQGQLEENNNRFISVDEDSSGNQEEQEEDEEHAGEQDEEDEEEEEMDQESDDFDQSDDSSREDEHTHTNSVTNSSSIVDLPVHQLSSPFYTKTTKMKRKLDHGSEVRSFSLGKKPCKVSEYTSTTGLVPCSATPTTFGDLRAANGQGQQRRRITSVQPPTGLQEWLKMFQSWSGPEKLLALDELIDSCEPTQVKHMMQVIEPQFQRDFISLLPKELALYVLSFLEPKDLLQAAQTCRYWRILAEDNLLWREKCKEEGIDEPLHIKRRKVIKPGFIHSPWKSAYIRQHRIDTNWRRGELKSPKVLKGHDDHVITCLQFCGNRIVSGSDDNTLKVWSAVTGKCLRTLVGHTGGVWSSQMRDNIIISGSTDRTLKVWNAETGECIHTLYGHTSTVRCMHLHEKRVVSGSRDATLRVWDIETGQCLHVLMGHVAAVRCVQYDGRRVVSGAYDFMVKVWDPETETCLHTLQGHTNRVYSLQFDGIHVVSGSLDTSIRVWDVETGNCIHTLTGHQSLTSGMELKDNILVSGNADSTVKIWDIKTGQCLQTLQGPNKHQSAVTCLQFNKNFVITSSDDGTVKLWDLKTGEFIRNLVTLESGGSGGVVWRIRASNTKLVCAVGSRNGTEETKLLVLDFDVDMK
MITF inh: MITF inhibitors, primary screen, biochemical, AlphaScreen, human; AlphaScreen MITF homodimerization, bead proximity signal; Microphthalmia-associated transcription factor (Homo sapiens), O75030; AID 1259374, 2018; inhibition, % at 2.6 µM; 0.91% of 650,000 active; in the data active = inhibition above about 50%;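 note: 0% = vehicle wells with protein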
An asterisk follows results filed as active. Sampled rows, rich in hits. Any-hit rate of the full collection: about 3.5%.

SMILES	GPR151 ag	TEAD-YAP inh	FBW7 act	MITF inh
CCN(C(=O)c1coc(=O)c2ccccc12)c1ccccc1F	2.0	34.7*	-0.1	10.7
COc1cc(OC)cc(-c2cc3nc4c(c(NCCCn5ccnc5)n3n2)CCCC4)c1	-0.1	2.9	2.4*	6.1
Cc1cc(N2CCOCC2)nc(Nc2ccc(NC(=O)COc3ccccc3)cc2)n1	4.9	80.8*	-0.1	-9.0
CCOC(=O)c1c(NC(=O)CCC(=O)O)sc2c1CCN(C(=O)OCC)C2	0.5	-1.6	0.0	-409.3
COc1ccc(C(=O)Nc2ccnn2C2CCN(C(=O)c3ccccc3)CC2)cc1	-1.3	-24.2	0.0	-3.0
CS(=O)(=O)c1cc(C#N)c(N2CCNCC2)nc1-c1ccc(Cl)cc1	1.6	3.1	0.0	0.5
CC(=O)c1ccc(N2CCN(Cc3ccc(C)s3)CC2)cc1	0.6	-1.0	0.1	35.7
C/C(=N\NC(N)=O)c1ccc(O)c(O)c1O	3.4	4.6	-0.3	85.9*
COc1cc(Nc2nc(-c3c(C)noc3C)nc3c2ncn3Cc2ccc(C(F)(F)F)cc2)cc(OC)c1OC	2.0	52.2*	0.3	5.9
CC(=O)N1CCc2c(sc(NC(=O)/C=C/c3cccs3)c2C(N)=O)C1	-1.5	40.8*	0.0	10.0
O=C(O)c1c[nH]c2ccc(S(=O)(=O)N3CCCc4ccccc43)cc2c1=O	1.0	48.5*	0.0	1.4
CSC1SC[C@H]2C(=O)N(C)[C@@H](C(C)C)C(=O)OC[C@@H](NC(=O)c3cnc4ccccc4n3)C(=O)N[C@@H](C)C(=O)N(C)[C@H]1C(=O)N(C)[C@@H](C(C)C)C(=O)OC[C@@H](NC(=O)c1cnc3ccccc3n1)C(=O)N[C@@H](C)C(=O)N2C (some centres not stated)	1.2	95.7*	0.1	-6.3
O=C1ON=C(c2ccccc2)/C1=C\c1ccc(O)cc1	-0.3	-12.5	-0.3	59.0*
COc1cc(C(=O)/C=C/Nc2ccccc2C(N)=O)cc(OC)c1OC	-1.4	37.8*	0.6	6.2
Fc1ccc(CN2CCOc3ccc(-c4ccncc4)cc32)cc1	0.0	43.5*	0.1	9.8
Cc1ccc(-n2nc3c(c2NC(=O)c2cc([N+](=O)[O-])ccc2Cl)CSC3)c(C)c1	0.6	71.1*	0.1	16.3
Cc1ccccc1-n1c(=S)sc2c(=O)n(-c3ccccc3F)c(SCC(=O)C(C)(C)C)nc21	-0.6	-3.6	-0.3	4.0
CN(C)CCOc1cc(NC(=O)C2COc3ccccc3C2)ccc1-c1cn[nH]c1 (configuration not stated)	-0.1	-9.9	0.4	2.1
NC(=O)c1ccccc1NC(=O)c1ccc(Cl)cc1	-1.3	-53.3	-0.1	4.1
Cc1cc(C)c(C(=O)/C=C/c2ccccn2)c(=O)[nH]1	-1.7	76.8*	0.3	12.1
Cc1cnc(Nc2ccc3ncccc3c2)nc1Nc1ccc(N2CCOCC2)cc1	3.5	47.1*	-0.1	3.8
CSc1ccccc1Nc1ncnc2c1cnn2-c1ccccc1	2.5	-26.9	0.0	-2.8
O=C(Oc1ccccc1Cl)c1cccc(S(=O)(=O)N2CCOCC2)c1	-0.2	1.2	0.0	-5.3
Nc1nc(NCc2ccccc2)cc(-c2csc3ccccc23)n1	0.1	1.7	0.2	8.5
N=C1/C(=C/c2ccc(F)cc2)C(=O)N=C2SC(C(F)(F)F)=NN12	-0.7	-0.4	0.3	4.4
SMILES	GPR151 ag	TEAD-YAP inh	FBW7 act	MITF inh
c1cnc2ccc(Nc3nc4ncnc(Nc5ccc(N6CCOCC6)cc5)c4[nH]3)cc2c1	-1.8	36.1*	3.9*	5.2
CC(C)C(=O)N1CCC[C@@H](Cn2nc(-c3cccs3)ccc2=O)C1	0.8	68.8*	0.0	-3.8
CCCCc1c(C)c2ccc3oc(C(=O)c4ccc(OC)cc4)c(C)c3c2oc1=O	0.2	-4.2	-0.3	-7.2
O=C(OCc1ccccc1)c1ccc2c(c1)S(=O)(=O)c1ccccc1C2=O	-1.5	4.0	0.1	-70.7
O=C(COC(=O)C1=NN(c2ccccc2)C(=O)CC1)Nc1ccc2c(c1)OC(F)(F)O2	-0.1	9.4	0.0	0.3
COc1ccc(-c2noc(NCc3ccccc3)n2)cc1OC	-1.3	-3.3	0.0	3.5
CS(=O)(=O)C1=NN2C(=N)/C(=C\c3ccc(SCc4ccco4)o3)C(=O)N=C2S1	0.8	4.0	-1.0	79.4*
Cc1ccc(C(=O)O/N=C(\N)c2ccncc2)cc1C	-1.4	-64.9	0.4	-1.4

Screening data: PubChem, The Scripps Research Institute Molecular Screening Center
